Assay outcomes deposited in PubChem by National Center for Advancing Translational Sciences (NCATS).
This is a sample that favours compounds with a hit; in the whole collection about 9.3% have one here.
Sm TGR inh: inhibitors of Schistosoma mansoni thioredoxin glutathione reductase. Q962Y6. purified TGR, DTNB reduction, TNB absorbance 405 nm. Potency, µM (titrated, usually from 114 µM), for the others: at the top dose activity change, negative = inhibition, hits mostly inhibitors. 360,000 compounds, 3% hits; also: potency is read from the fitted curve at half-maximal effect; nearly all actives have a fitted effect of over 60% in size
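Kinetic colorimetric format: TGR-catalysed, NADPH-driven DTNB reduction monitored via TNB absorbance. Enzyme dispensed at 20 nM; compound exposure 15 min at room temperature before reaction start.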
Vaccinia mCherry: vaccinia inhibition (mCherry reporter); Vaccinia virus mCherry reporter infection, fluorescence; Potency, µM (top dose mostly 36.5 µM), without a hit: top-dose activity change, negative = inhibition, usual class: inhibitors; 310,000 compounds, 0.63% hits; calls by dose curve; tested in A549 cells; also: potency is read from the fitted curve at half-maximal effect; nearly all actives have a fitted effect of over 35% in size
HCMV antiviral: blocks human cytomegalovirus replication | HFF cells, HCMV-luciferase reporter, 72 h; hits give low values | activity change, negative = inhibition, % at 57.5 µM | 410,000 compounds, 4.5% hits | AID 1259415; in the data active = activity change below about -60%; inconclusive = no clear call, values can overlap the other calls; inactive = above about -39%
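Steps: HFFs plated, 16 h 37C; compounds added; HCMV-luciferase added to MOI 1 PFU/cell; 72 h 37C; OneGlo reagent, 5 min room temperature; luminescence read, normalized to controls.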
FMDV inh: antivirals against foot and mouth disease virus; Potency, µM (doses to about 57.9 µM), without a hit: at the highest dose activity change, negative = inhibition, usual class: inhibitors; AID 1159524; FMDV antiviral cell-based qHTS; 410,000 compounds, 1.2% hits; calls by dose curve; tested in HEK293T cells; also: read-out not given here; potency is read from the fitted curve at half-maximal effect; nearly all actives have a fitted effect of over 45% in size
HCV inh: blocks hepatitis C virus; Huh7.5.1 HCVcc-Cre infection, luciferase reporter, 44 h; Potency, µM (top dose mostly 41.8 µM), without a hit: top-dose activity change, negative = inhibition, hits mostly inhibitors; 340,000 compounds, 3.4% hits; also: potency is read from the fitted curve at half-maximal effect
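Luciferase read-out (15 sec integration) after a 15 min room-temperature substrate step quantifies HCVcc-Cre infection. Cells, 1,000 per well, had compound added 4 h post-plating, then virus at ~0.5 moi, and were cultured 44 h.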
Vaccinia Venus: inhibitors of vaccinia virus (Venus reporter). Vaccinia virus Venus reporter expression, fluorescence. Potency, µM (doses to about 36.5 µM), without a hit: at the top dose activity change, negative = inhibition, most hits filed as inhibitors. 330,000 compounds, 0.46% hits. AID 720580; calls by dose curve; tested in A549 cells; also: potency is read from the fitted curve at half-maximal effect; nearly all actives have a fitted effect of over 30% in size
* hit, by the source's call; i = inactive; ? = inconclusive; nt = not tested or not shown; [ ] = dose if it differs, or a comment. Unless noted, calls follow the shape of the dose curve; as a rule, active = well fitted curve in the direction sought with a large enough effect; inconclusive = small, poorly fitted or top-dose-only effect, or another doubt; inactive = no such curve, though single readings can be large; an effect the other way counts as inactive or inconclusive. % is scaled to controls: 0 for no effect and ±100 for the full control effect.

SMILES	Sm TGR inh	Vaccinia mCherry	HCMV antiviral	FMDV inh	HCV inh	Vaccinia Venus
Cc1ccc(-n2c(=O)c3cccnc3n2CC(=O)Nc2ccc(C)cc2Cl)cc1	-3%	-22%	13	-9%	nt	-24%
CC(OC(=O)CCc1cc(C(C)(C)C)c(O)c(C(C)(C)C)c1)C(=O)NC1CC1 (stereo unspecified)	-17%	13µM*	-17	13%	?	-18%
COc1ccc(/C=C\C(=O)c2c(O)ccc3c(C)cc(=O)oc23)cc1OC	-3%	-7%	-94*	35µM*	10µM*	?
N/C(Cc1ccc([N+](=O)[O-])cc1)=N\OC(=O)COc1cccc2ccccc12	10%	nt	14	-14%	5%	nt
CCOc1ccc(CCN2C(=S)N([C@@H](Cc3ccc(O)cc3)CN3CCCC3CN3C(=S)NC[C@@H]3Cc3ccc(O)cc3)C[C@@H]2CC(C)C)cc1 (stereo partly specified)	nt	?	-80*	?	4.5µM*	?
Cc1cc(C)nc(Sc2ncnc3sc4c(c23)CCC4)n1	-12%	nt	-71*	-19%	-22%	nt
O=C(Nc1ccc(Br)cc1F)C1CCN(c2nc3ccccc3[nH]2)CC1	0%	-15%	0	-6%	nt	-6%
CC1CCC/C=C/C2CC(O)CC2C(O)/C=C/C(=O)O1 (stereo unspecified)	-6%	?	-100*	-24%	0.71µM*	?
COc1cccc(-c2cc(C(=O)NC3CCCCC3)no2)c1	7%	-7%	28	47%	-6%	5%
CC(=O)N1CCN(c2nc3c(F)cc(F)cc3s2)CC1	0%	-4%[7.34 µM]	104	49%	nt	-5%[7.34 µM]
O=C(Cc1sc(-c2ccccc2)nc1-c1ccccc1)Nc1ccc(Cl)cc1	19%	-14%	-76*	-16%	-2%	-7%
O=C1CC(N2CCN(c3ccccc3Cl)CC2)C(=O)N1c1ccc(F)cc1 (stereo unspecified)	?	-10%	-26	nt	12%	-4%
CC1C/C(=C/c2ccncc2)C(=O)/C(=C/c2ccncc2)C1 (stereo unspecified)	-3%	nt	-101*	10µM*	?	nt
FC(F)(F)c1nnc2c(Sc3ccc(Cl)cc3)nc3ccccc3n12	-20%	nt	-103*	?	?	nt
COc1ccc(S(=O)(=O)Cc2ccc(C(=O)NCC(OC)OC)o2)cc1	-17%	i	-16	5%	20%	-13%
CCOc1cc(C(=O)CSc2nnc(CNc3ccc(Cl)cc3)o2)ccc1NC(=O)CC	2%	?	-87*	?	11µM*	13µM*
CN(CC(=O)Nc1ccc(F)cc1)C(=O)C1CCN(S(=O)(=O)c2ccc3c(c2)OCCO3)CC1	-4%	-5%	-32	-21%	?	0%
COc1ccc(C#Cc2c(-c3ccsc3)oc3ccc(-c4cc(OC)c(OC)c(OC)c4)cc23)cc1	nt	-4%	-8	-10%	9%	-5%
CCCCN1C(=O)C(O)(CC(=O)c2ccc(CC)cc2)c2cc(Br)ccc21 (stereo unspecified)	-7%	-10%[7.34 µM]	-79*	-8%	nt	-1%[7.34 µM]
Cn1nc(Oc2ncc(C(F)(F)F)cc2Cl)cc1C(F)(F)F	10%	7%	?	5%	11%	-1%
CC(C)(C)OC(=O)N1CCCN(C(=O)Nc2ccccc2)CC1	-9%	i	-23	-19%	10%	-7%
Cc1ccc2nc(-c3cccc(SC4CCCCC4)c3)c(NCc3ccccc3)n2c1	nt	-34%	-22	25µM*	?	?
CC(=O)c1cccc(NC(=O)COc2ccccc2)c1	-14%	nt	14	43%	3%	nt
c1ccc2oc(-c3ccn[nH]3)cc2c1	27%	i	13	44%	0%	0%
CCOC(=O)c1ccc(NC(=O)CC2C(=O)N(c3ccccc3)C(=O)N2Cc2ccc(C)cc2)cc1 (stereo unspecified)	14%	-9%	12	16%	nt	-14%
SMILES	Sm TGR inh	Vaccinia mCherry	HCMV antiviral	FMDV inh	HCV inh	Vaccinia Venus
Cc1ccc2c(c1)[C@H]1[C@H](CO2)[C@H](c2ccccc2)[C@]2(C)C(=O)Nc3ccccc3C(=O)N12	nt	?	-76*	0%	-19%	-27%
CCOc1ccc(S(=O)(=O)NCCC(=O)OCC(=O)N2CC(=O)Nc3ccccc32)cc1	-2%	nt	13	2%	15%	nt
CCn1c(=O)c2cc(C(=O)NCC(OC)OC)sc2c2ccccc21	1%	i	21	-1%	?	-20%
COC(=O)[C@H](C)NC(=O)Nc1cccc(C(F)(F)F)c1	3%	nt	28	-13%	11%	-1%
COc1ccc(CN(Cc2ccc(C(=O)O)cc2)C(=S)Nc2ccccc2F)cc1OC	-1%	-1%	-10	-21%	21%	-7%
Cc1ccc(S(=O)(=O)N(CC(=O)N/N=C\c2cccs2)c2cccc3cccnc23)cc1	-6%	i	-63*	-14%	?	-10%
O=[N+]([O-])c1ccc(/C=N/Nc2nc(N3CCCCCC3)nc(N3CCCCCC3)n2)o1	-33%	?	-11	?	?	-25%
COc1cc(OC)c(OC)cc1CNCCc1ccc2c(c1)OCO2	40µM*	nt	39	0%	4%	nt
COC(=O)c1sc2ncccc2c1OCc1cccc(Cl)c1	9%	nt	-102*	15%	-3%	nt
CC(=O)Nc1ccc(NC(=O)c2csc([C@@H]3C[C@H](O)[C@@H](CO)O3)n2)cc1	nt	31%	-26	-14%	nt	7%
COC(=O)Cn1cc(C(=O)OC)cc(Br)c1=O	1%	nt	-6	-5%	18%	-7%
COc1cccc(CNC(=O)CN2c3cccc4cccc(c34)S2(=O)=O)c1	-11%	i	-88*	0%	-26%	-13%
COc1ccc(CCNC(=O)COC(=O)c2cc(Cl)nc(Cl)c2)cc1	nt	nt	0	-14%	8%	nt
Cc1ccc(Cl)cc1N1CCN(CC(=O)Nc2ccc(CN3CCCCC3)cc2)CC1	6%	-12%[1.46 µM]	-36	?	8.9µM*	-16%
c1ccc(-c2nc3nonc3nc2-c2ccccc2)cc1	?	-20%	-78*	?	?	-9%
CC(Sc1nc(NCc2ccccc2)nc(N(C)C)n1)C(=O)Nc1ccccc1 (stereo unspecified)	16%	nt	-105*	0%	?	nt
FC(F)(F)c1nnc2c(Sc3ccccn3)nc3ccccc3n12	25µM*	nt	-3	6%	?	nt
Cc1ccc(-n2ncc3c(N4CCC(C(N)=O)CC4)ncnc32)c(C)c1	4%	nt	nt	53%	14%	nt
CCc1c(C)c(C#N)c2nc3ccccc3n2c1NCCOC	40µM*	nt	?	-5%	-4%	nt
